From PubChem BioAssay

Assay: basal MM1S mitochondrial membrane potential changes, profiling panel, cell-based, JC-1 fluorescence, 24 h, 100 nL compound (AID 1170); also: test concentration not given here
Conditions: higher = more signal

| SMILES | z-score |
| --- | --- |
| CN1C(=O)[C@]2(CCC(=O)OC(C)(C)C)N=C(c3ccc(OCCCO)cc3)O[C@@H]2c2ccccc21 | 0.129 |
| CC(c1ccccc1)C(O)C1C=CC2C(=O)N(c3ccccc3)C(=O)C2N1Nc1ccc(C#N)cc1 (stereo unspecified) | 0.222 |
| COCCOC(=O)N1C(=O)[C@@]2(c3cc(C#CCCO)ccc31)[C@H](C(=O)N1CCN(c3ncccn3)CC1)[C@H]1C(=O)O[C@H](c3ccccc3)[C@H](c3ccccc3)N1[C@@H]2c1ccc(O)cc1 | -1.07 |
| C#CCN(C/C=C/c1ccccc1)[C@H](CO[Si](C)(C)C(C)(C)C)c1ccccc1 | 0.653 |
| NCCCC[C@@H]1NC(=O)[C@H]2C[C@@H](C(=O)O)[C@@H](c3cccc(OCCO)c3)N2C1=O | -0.658 |
| [N-]=[N+]=NCc1ccccc1C[C@]1(C(=O)N2CCCCC2)N=C(c2ccc(OCCCO)cc2)O[C@H]1c1ccccc1 | -2.38 |
| CCCCC(=C=CC[C@H](O)c1ccc(OCCO)cc1)C[C@H](O)c1ccccn1 | -0.603 |
| CN(C)C(=O)[C@@]1(CCS(=O)(=O)c2ccccc2)N=C(c2ccc(OCCCO)cc2)O[C@H]1c1ccccc1N=[N+]=[N-] | -0.591 |
| [N-]=[N+]=NCc1ccccc1[C@@H]1OC(c2ccc(OCCCO)cc2)=N[C@]1(Cc1ccccc1)C(=O)NCc1ccccc1 | -0.921 |
| O=C(NCCO)C1=C[C@H](Oc2ccccc2I)[C@@H](O)[C@H](NCc2ccc(F)cc2)C1 | 0.185 |
| COc1ccc([Si](C)(C)[C@@H]2[C@@H](CC(=O)N(CCO)Cc3ccccc3)O[C@]3(C(=O)N(Cc4ccc(N5CCC5=O)cc4)c4ccccc43)[C@H]2C)cc1 | -0.83 |
